Data as given in the supplement of paper PMC4022240.
± gives the standard deviation.

Columns and labels:
Experiment in all cases: peptide microarray binding signal (635 nm), min-max normalized on array (fraction of array maximum); higher = stronger binding
Conditions in all cases: peptide region: H2B 17-29
[1] = molecular target: T1, HaloTag-ATRX ADD domain (163-292)
T1 chain: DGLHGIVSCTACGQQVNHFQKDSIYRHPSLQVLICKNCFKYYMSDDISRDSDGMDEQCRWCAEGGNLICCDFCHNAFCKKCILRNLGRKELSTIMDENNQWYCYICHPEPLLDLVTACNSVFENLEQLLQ
Procedure: (§1)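 Histone 13-mer peptides were synthesized as cellulose conjugates with a C-terminal 20-atom PEG linker and printed in triplicate on nitrocellulose. The sequence given is the unmodified backbone; PTMs (Kme1/2/3, Kac, Sph/Tph, Rme/Rme2a/Rme2s, Rcit) are listed in the label and the 'peptide modifications' condition. Slides were probed at 4 °C for 1 h with biotin-labelled (HQ)5-HaloTag reader fusions (ATRX-ADD, ING2-PHD) then streptavidin-Alexa647, or with rabbit histone antibodies then anti-rabbit Alexa647. The mean 635 nm signal of the triplicate spots was scaled 0-1 between the lowest and highest values on each array.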

[2] = molecular target: HaloTag-ING2 PHD (mouse Ing2 200-280)
Procedure: as §1

[3] = molecular target: anti-H3K4me3 antibody ab8580
Procedure: as §1

[4] = molecular target: anti-H3K9me3 antibody ab8898
Procedure: as §1

[5] = peptide modifications: H2BK20ac H2BK24ac H2BK28ac, binder concentration: 1:2,000 dilution
[6] = peptide modifications: H2BK20ac H2BK24ac H2BK28ac, binder concentration: 1:10,000 dilution
[7] = peptide modifications: H2BK24ac, binder concentration: 1:2,000 dilution
[8] = peptide modifications: H2BK24ac, binder concentration: 1:10,000 dilution
[9] = peptide modifications: H2BK23ac H2BK24ac H2BK27ac, binder concentration: 1:2,000 dilution
[10] = peptide modifications: H2BK23ac H2BK24ac H2BK27ac, binder concentration: 1:10,000 dilution
[11] = peptide modifications: H2BK20ac, binder concentration: 1:2,000 dilution
[12] = peptide modifications: H2BK20ac, binder concentration: 1:10,000 dilution
[13] = peptide modifications: H2BK24ac H2BK27ac, binder concentration: 1:2,000 dilution
[14] = peptide modifications: H2BK24ac H2BK27ac, binder concentration: 1:10,000 dilution
[15] = peptide modifications: H2BK20ac H2BK27ac H2BK28ac, binder concentration: 1:2,000 dilution
[16] = peptide modifications: H2BK20ac H2BK27ac H2BK28ac, binder concentration: 1:10,000 dilution
[17] = peptide modifications: H2BK20ac H2BK28ac, binder concentration: 1:2,000 dilution
[18] = peptide modifications: H2BK20ac H2BK28ac, binder concentration: 1:10,000 dilution
[19] = peptide modifications: H2BK28ac, binder concentration: 1:2,000 dilution
[20] = peptide modifications: H2BK28ac, binder concentration: 1:10,000 dilution
[21] = peptide modifications: H2BK23ac H2BK24ac H2BK28ac, binder concentration: 1:2,000 dilution
[22] = peptide modifications: H2BK23ac H2BK24ac H2BK28ac, binder concentration: 1:10,000 dilution
[23] = peptide modifications: H2BK23ac H2BK27ac, binder concentration: 1:2,000 dilution
[24] = peptide modifications: H2BK23ac H2BK27ac, binder concentration: 1:10,000 dilution

B1: H2B 17-29 A V T Kac A Q K Kac D G K Kac R (peptide)
chain: AVTKAQKKDGKKR
peptide microarray binding signal ([1]; peptide modifications: H2BK20ac H2BK24ac H2BK28ac, binder concentration: 50 nM): 0.00815 ± 0.00023 | peptide microarray binding signal ([1]; peptide modifications: H2BK20ac H2BK24ac H2BK28ac, binder concentration: 500 nM): 0.00795 ± 0.00026 | peptide microarray binding signal ([2]; peptide modifications: H2BK20ac H2BK24ac H2BK28ac, binder concentration: 10 nM): 0.00853 ± 0.00032 | peptide microarray binding signal ([2]; peptide modifications: H2BK20ac H2BK24ac H2BK28ac, binder concentration: 100 nM): 0.0068 ± 0.00034 | peptide microarray binding signal [3, 5]: 0.00196 ± 0.00041 | peptide microarray binding signal [3, 6]: 0.002054 ± 1.9e-05 | peptide microarray binding signal [4, 5]: 0.0013 ± 0.00012 | peptide microarray binding signal [4, 6]: 0.001614 ± 1.6e-05

B2: H2B 17-29 A V T K A Q K Kac D G K K R (peptide)
chain: AVTKAQKKDGKKR
peptide microarray binding signal ([1]; peptide modifications: H2BK24ac, binder concentration: 50 nM): 0.00295 ± 0.00019 | peptide microarray binding signal ([1]; peptide modifications: H2BK24ac, binder concentration: 500 nM): 0.00762 ± 0.00062 | peptide microarray binding signal ([2]; peptide modifications: H2BK24ac, binder concentration: 10 nM): 0.00609 ± 0.00052 | peptide microarray binding signal ([2]; peptide modifications: H2BK24ac, binder concentration: 100 nM): 0.0283 ± 0.032 | peptide microarray binding signal [3, 7]: 0.0013 ± 8.9e-05 | peptide microarray binding signal [3, 8]: 0.000742 | peptide microarray binding signal [4, 7]: 0.000347 ± 3.5e-06 | peptide microarray binding signal [4, 8]: 0.000577 ± 6.2e-06

B3: H2B 17-29 A V T K A Q Kac Kac D G Kac K R (peptide)
chain: AVTKAQKKDGKKR
peptide microarray binding signal ([1]; peptide modifications: H2BK23ac H2BK24ac H2BK27ac, binder concentration: 50 nM): 0.00329 ± 7.2e-05 | peptide microarray binding signal ([1]; peptide modifications: H2BK23ac H2BK24ac H2BK27ac, binder concentration: 500 nM): 0.00362 ± 0.00012 | peptide microarray binding signal ([2]; peptide modifications: H2BK23ac H2BK24ac H2BK27ac, binder concentration: 10 nM): 0.00406 ± 5.6e-05 | peptide microarray binding signal ([2]; peptide modifications: H2BK23ac H2BK24ac H2BK27ac, binder concentration: 100 nM): 0.004039 ± 3.4e-05 | peptide microarray binding signal [3, 9]: 0.00068 ± 1.9e-05 | peptide microarray binding signal [3, 10]: 0.0012 ± 5.2e-05 | peptide microarray binding signal [4, 9]: 0.000453 ± 1.3e-05 | peptide microarray binding signal [4, 10]: 0.000519 ± 5.6e-06

B4: H2B 17-29 A V T Kac A Q K K D G K K R (peptide)
chain: AVTKAQKKDGKKR
peptide microarray binding signal ([1]; peptide modifications: H2BK20ac, binder concentration: 50 nM): 0.00492 ± 0.0007 | peptide microarray binding signal ([1]; peptide modifications: H2BK20ac, binder concentration: 500 nM): 0.00962 ± 0.0042 | peptide microarray binding signal ([2]; peptide modifications: H2BK20ac, binder concentration: 10 nM): 0.00448 ± 0.00039 | peptide microarray binding signal ([2]; peptide modifications: H2BK20ac, binder concentration: 100 nM): 0.00829 ± 0.0016 | peptide microarray binding signal [3, 11]: 0.000378 ± 2.7e-05 | peptide microarray binding signal [3, 12]: 0.0012 ± 4.3e-05 | peptide microarray binding signal [4, 11]: 0.000483 ± 1.2e-05 | peptide microarray binding signal [4, 12]: 0.000807 ± 2.5e-05

B5: H2B 17-29 A V T K A Q K Kac D G Kac K R (peptide)
chain: AVTKAQKKDGKKR
peptide microarray binding signal ([1]; peptide modifications: H2BK24ac H2BK27ac, binder concentration: 50 nM): 0.00238 ± 4.6e-05 | peptide microarray binding signal ([1]; peptide modifications: H2BK24ac H2BK27ac, binder concentration: 500 nM): 0.0059 ± 0.00037 | peptide microarray binding signal ([2]; peptide modifications: H2BK24ac H2BK27ac, binder concentration: 10 nM): 0.00197 ± 4.6e-05 | peptide microarray binding signal ([2]; peptide modifications: H2BK24ac H2BK27ac, binder concentration: 100 nM): 0.00177 ± 6.2e-05 | peptide microarray binding signal [3, 13]: 0.00138 ± 0.0002 | peptide microarray binding signal [3, 14]: 0.000685 ± 7.2e-06 | peptide microarray binding signal [4, 13]: 0.000227 ± 4.1e-06 | peptide microarray binding signal [4, 14]: 0.000346 ± 3.8e-06

B6: H2B 17-29 A V T Kac A Q K K D G Kac Kac R (peptide)
chain: AVTKAQKKDGKKR
peptide microarray binding signal ([1]; peptide modifications: H2BK20ac H2BK27ac H2BK28ac, binder concentration: 50 nM): 0.00398 ± 4.1e-05 | peptide microarray binding signal ([1]; peptide modifications: H2BK20ac H2BK27ac H2BK28ac, binder concentration: 500 nM): 0.00567 ± 0.00013 | peptide microarray binding signal ([2]; peptide modifications: H2BK20ac H2BK27ac H2BK28ac, binder concentration: 10 nM): 0.003819 ± 3.5e-05 | peptide microarray binding signal ([2]; peptide modifications: H2BK20ac H2BK27ac H2BK28ac, binder concentration: 100 nM): 0.00404 ± 0.00021 | peptide microarray binding signal [3, 15]: 0.000812 ± 0.00014 | peptide microarray binding signal [3, 16]: 0.00114 ± 1.2e-05 | peptide microarray binding signal [4, 15]: 0.0005135 ± 4.8e-06 | peptide microarray binding signal [4, 16]: 0.00075 ± 7.9e-06

B7: H2B 17-29 A V T Kac A Q K K D G K Kac R (peptide)
chain: AVTKAQKKDGKKR
peptide microarray binding signal ([1]; peptide modifications: H2BK20ac H2BK28ac, binder concentration: 50 nM): 0.00245 ± 3.9e-05 | peptide microarray binding signal ([1]; peptide modifications: H2BK20ac H2BK28ac, binder concentration: 500 nM): 0.00848 ± 0.00061 | peptide microarray binding signal ([2]; peptide modifications: H2BK20ac H2BK28ac, binder concentration: 10 nM): 0.00328 ± 6.2e-05 | peptide microarray binding signal ([2]; peptide modifications: H2BK20ac H2BK28ac, binder concentration: 100 nM): 0.00446 ± 0.00022 | peptide microarray binding signal [3, 17]: 0.00126 ± 0.00023 | peptide microarray binding signal [3, 18]: 0.000799 ± 8.3e-06 | peptide microarray binding signal [4, 17]: 0.000393 ± 7.7e-06 | peptide microarray binding signal [4, 18]: 0.000461

B8: H2B 17-29 A V T K A Q K K D G K Kac R (peptide)
chain: AVTKAQKKDGKKR
peptide microarray binding signal ([1]; peptide modifications: H2BK28ac, binder concentration: 50 nM): 0.00194 ± 4.1e-05 | peptide microarray binding signal ([1]; peptide modifications: H2BK28ac, binder concentration: 500 nM): 0.00486 ± 0.00024 | peptide microarray binding signal ([2]; peptide modifications: H2BK28ac, binder concentration: 10 nM): 0.00209 ± 2.4e-05 | peptide microarray binding signal ([2]; peptide modifications: H2BK28ac, binder concentration: 100 nM): 0.00142 ± 1.5e-05 | peptide microarray binding signal [3, 19]: 0.000396 ± 7e-06 | peptide microarray binding signal [3, 20]: 0.000628 ± 6.7e-06 | peptide microarray binding signal [4, 19]: 0.000166 ± 3.6e-06 | peptide microarray binding signal [4, 20]: 0.000346 ± 3.8e-06

B9: H2B 17-29 A V T K A Q Kac Kac D G K Kac R (peptide)
chain: AVTKAQKKDGKKR
peptide microarray binding signal ([1]; peptide modifications: H2BK23ac H2BK24ac H2BK28ac, binder concentration: 50 nM): 0.0036 ± 3.9e-05 | peptide microarray binding signal ([1]; peptide modifications: H2BK23ac H2BK24ac H2BK28ac, binder concentration: 500 nM): 0.00652 ± 0.00023 | peptide microarray binding signal ([2]; peptide modifications: H2BK23ac H2BK24ac H2BK28ac, binder concentration: 10 nM): 0.00561 ± 8.2e-05 | peptide microarray binding signal ([2]; peptide modifications: H2BK23ac H2BK24ac H2BK28ac, binder concentration: 100 nM): 0.00822 ± 0.00014 | peptide microarray binding signal [3, 21]: 0.00143 ± 0.00012 | peptide microarray binding signal [3, 22]: 0.00217 ± 0.00011 | peptide microarray binding signal [4, 21]: 0.000544 ± 2.3e-05 | peptide microarray binding signal [4, 22]: 0.00098 ± 1.7e-05

B10: H2B 17-29 A V T K A Q Kac K D G Kac K R (peptide)
chain: AVTKAQKKDGKKR
peptide microarray binding signal ([1]; peptide modifications: H2BK23ac H2BK27ac, binder concentration: 50 nM): 0.0053 ± 0.00061 | peptide microarray binding signal ([1]; peptide modifications: H2BK23ac H2BK27ac, binder concentration: 500 nM): 0.00781 ± 0.00049 | peptide microarray binding signal ([2]; peptide modifications: H2BK23ac H2BK27ac, binder concentration: 10 nM): 0.00722 ± 0.00015 | peptide microarray binding signal ([2]; peptide modifications: H2BK23ac H2BK27ac, binder concentration: 100 nM): 0.00751 ± 0.001 | peptide microarray binding signal [3, 23]: 0.0021 ± 0.00039 | peptide microarray binding signal [3, 24]: 0.000856 ± 8.9e-06 | peptide microarray binding signal [4, 23]: 0.000604 ± 2e-05 | peptide microarray binding signal [4, 24]: 0.000923 ± 9.6e-06
